In all, about 2,100 compounds went through this assay and about 210 (10%) were called active. Another 53% or so got no clear call; they are omitted. Calls follow the shape of the dose curve; as a rule, active = well fitted inhibition curve with a large enough effect; inconclusive = small, poorly fitted or top-dose-only effect, or effect the other way; inactive = no such curve, though single readings can be large or run the other way. The list shows a part of the results. Entries that show only a call come without a potency.

Experimental findings from PubChem BioAssay AID504465 (National Center for Advancing Translational Sciences (NCATS), 2011) are described below.
Potency is read from the fitted curve at half-maximal effect.

The experiment can be described thus: IN Cell qHTS Assay for Inhibitors of the mTORC1 Signaling Pathway in MEF (Tsc2-/-, p53-/-) Cells: Sytravon. Also: nearly all actives have a fitted effect of over 60% in size. The note with it: phospho-rpS6 immunofluorescence, 24 h; series mostly up to 38.3 µM. The essentials: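 Tsc2-/-, p53-/- MEFs (empty-vector) treated with compound 24 h at 37 degree Celsius, then fixed and stained for phospho-rpS6 Ser235/236 (Alexa-488) plus Hoechst. Reported as % positive cells, thresholds set against 7.5 nM rapamycin and DMSO wells.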
`Cc1cc(C)c(NC(=O)Cn2cc(S(=O)(=O)Cc3ccccc3F)c3ccccc32)c(C)c1`: the Potency entry was “inactive”.
On to `Cc1nc(-c2ccc(F)cc2)sc1CCNC(=O)C(=O)Nc1ccc2c(c1)OCCO2`, for which the Potency result was “inactive”.
For the molecule `Fc1ccc(Nc2nc(Nc3ccc(F)cc3)nc(N3CCOCC3)n2)cc1`, the Potency is 0.521 µM (active).
For the molecule `Brc1ccc(CNCCCSc2nnnn2-c2ccccc2)cc1`, the Potency result is “inactive”.
On to `CCOC(=O)c1cc(S(=O)(=O)NCc2ccc(OC)cc2)[nH]n1`, for which the Potency entry is “inactive”.
For the molecule `CCC(C(=O)N1CCN(c2cc(Cl)ccc2C)CC1)n1nc(C)c2sc3ccccc3c2c1=O` (stereo not given), the Potency entry is “inactive”.
Regarding `Cc1ccc(-n2c(SCc3nc(-c4ccccc4C)no3)nnc2-c2ccncc2)cc1C`, the Potency result was “inactive”.
In the case of `COc1ccc(CNC(=O)CCCc2cn(C)c3ccccc23)c(OC)c1`, the Potency result was “inactive”.
For the molecule `COc1ccccc1CNS(=O)(=O)c1cc(C(=O)Nc2cccc(C(F)(F)F)c2)ccc1F`, the Potency result was “inactive”.
Take `CCCCS(=O)(=O)c1nc(-c2ccc(Br)cc2)cc(-c2ccccc2)c1C#N`: the Potency was 3.29 µM (active).
The result for `CCCC1=Nc2cc(C(=O)NCCOC)ccc2Sc2ccccc21` reads “inactive”.
Then `O=C(Nc1ccc(Br)cc1)c1ccc(F)c(S(=O)(=O)N2CCc3ccccc32)c1`, with “inactive”.
Then `CCc1cccc(NC(=O)c2oc3ccc4c(c3c2C)C(=O)CC(C)(C)O4)c1`, with “inactive”; and `COc1ccc(Cl)cc1NC(=O)c1c(NCc2cccnc2)sc2c1CCC(C)C2` (stereo not given), with “inactive”; and `COc1ccc(CNC(=O)C2CCC(CNS(=O)(=O)c3cccs3)CC2)cc1` (stereo not given), with “inactive”.
Take `CSc1ncc(Cl)c(C(=O)N(C)c2ccccc2)n1`: the Potency entry is “inactive”.
Regarding `Cc1cc(C)c(NC(=O)Cn2c(=O)n(Cc3ccc(C(=O)NCc4ccc5c(c4)OCO5)cc3)c(=O)c3ccccc32)c(C)c1`, the Potency was 4.14 µM (active).
On to `CCOC(=O)c1c(NC(=O)c2ccc(S(=O)(=O)N3CCC(C)CC3)cc2)sc2c1CCN(C)C2`, for which the Potency result is “inactive”.
For `CCOc1ccc(NC(=O)Cn2ccn(-c3ccc(F)c(F)c3)c(=O)c2=O)cc1`, the Potency result was “inactive”.
For `CCc1ccc(CNC(=O)Cn2nc(-c3ccc(C)cc3)ccc2=O)cc1`, the Potency result was “inactive”.
Turning to `CCCN1C(=O)C(O)(CC(=O)c2ccc(C(C)C)cc2)c2ccccc21` (stereo not given), the Potency result was “inactive”.
For `COc1ccc(NC(=O)CCc2nc3c(C)nn(-c4ccc(C)cc4)c3n(C)c2=O)cc1`, the Potency result was “inactive”.
Take `CCOc1ccc(S(=O)(=O)N(C(=O)c2ccncc2)c2ccc3oc(C)c(C(=O)OC)c3c2)cc1`: the Potency is 3.29 µM (active).
As to `O=C(NC1CCN(Cc2ccccc2)CC1)c1ccc(Cn2c(=O)c3ccccc3n(Cc3ccc(F)cc3)c2=O)cc1`, the Potency was 2.61 µM (active).
Then `Cc1ccc(-n2c(SCc3ccccc3C)nc3[nH]ncc3c2=O)cc1C`, with “inactive”; and `COc1ccc(N2CCN(C(=O)CSCc3ccc(C)cc3)CC2)cc1`, with “inactive”; and `Cc1nn(C)c2c1c(C(F)(F)F)cc(=O)n2CC(=O)N1CCC(C)CC1`, with “inactive”.
Then `O=C(CSc1cn(CCNC(=O)c2ccccc2F)c2ccccc12)Nc1ccc(F)cc1`, with “inactive”; and `Clc1cccc(-n2ncc3c(NC4CCCCC4)ncnc32)c1`, with “inactive”.
Then `CCc1cccc(NC(=O)Cn2c(=O)n(CCC(=O)NCc3ccccc3Cl)c(=O)c3sccc32)c1`, with “inactive”; and `CCCCN1C(=O)c2[nH]nc(-c3ccccc3O)c2C1c1cccc(OCc2ccccc2)c1` (stereo not given), with 20.7 µM (active); and `Cc1ccc(NC(=O)Cc2coc3ccc(C(C)C)cc23)cc1Cl`, with “inactive”.
Regarding `CCCCN(CCCNC(=O)c1cc(Nc2ccc(OC)c(OC)c2)nc2ccccc12)Cc1ccccc1`, the Potency was 2.33 µM (active).
Then `CCOc1cccc(NC(=O)CSc2ncc(-c3ccc(Cl)cc3)[nH]2)c1`, with “inactive”; and `CCOc1ccc(-c2c(C)nn3c(C)c(C(=O)Nc4cccc(Cl)c4C)cnc23)cc1OCC`, with “inactive”; and `CCOC(=O)c1c(C)[nH]c(CCC(=O)NCc2ccc(OC)cc2OC)c1C`, with “inactive”.
Turning to `Cc1ccc(S(=O)(=O)c2nc(S(=O)(=O)c3ccccc3)sc2NCCCOC(C)C)cc1`, the Potency result is “inactive”.
The result for `Cc1ccc(CNC(=O)Cn2cc(S(=O)(=O)Cc3ccccc3F)c3ccccc32)cc1` reads 18.5 µM (active); that for `COCc1oc2ccc(NS(=O)(=O)c3ccc(C)cc3)cc2c1C(=O)OC`, “inactive”; that for `CCOC(=O)c1c(C)[nH]c(CCC(=O)Nc2cc(C)cc(C)c2)c1C`, “inactive”.
Then `Cc1ccccc1OCc1ccc(-c2nc(C#N)c(N3CCN(C)CC3)o2)o1`, with “inactive”.
With `CCOC(=O)c1cnc2ccc(C)cc2c1Nc1ccc(OCc2ccccc2Cl)cc1`, the Potency result was “inactive”.
Turning to `CCCC1=Nc2cc(C(=O)NCCc3ccccc3)ccc2Sc2ccc(C)cc21`, the Potency entry is “inactive”.
The result for `CCCCOc1ccc(CN2C(=O)C(=O)c3cc(Br)cc(C)c32)cc1OC` reads 5.85 µM (active); that for `COc1ccc2c(c1)c(=O)c(S(=O)(=O)c1ccc(Cl)cc1)cn2C`, “inactive”.
As for `O=C1CC(c2c(F)cccc2Cl)c2c(ccc3ccccc23)N1` (stereo not given), the Potency result was “inactive”.
In the case of `CCCc1cc(=O)oc2cc(C)c3c(-c4ccccc4)c(C)oc3c12`, the Potency entry is “inactive”.
With `Cc1noc(/C=C/N(C)C)c1S(=O)(=O)N1CCCC(C(=O)Nc2ccc(F)cc2F)C1` (stereo not given), the Potency result was “inactive”.
Regarding `CN1CCc2c(sc(NC(=O)CSc3ccccc3)c2-c2nc3ccccc3s2)C1`, the Potency entry was “inactive”.
The result for `CCOC(=O)c1c(C)oc2nc(C)nc(NCc3ccc(Cl)cc3)c12` reads “inactive”.
For the molecule `CCN1CCOC(=O)C1CC(=O)Nc1ccc(C)c(Cl)c1` (stereo not given), the Potency entry was “inactive”.
Then `COc1ccc(Nc2cc(C(=O)NCCCN3CCN(c4ccc(OC)cc4)CC3)c3ccccc3n2)cc1`, with “inactive”; and `CC(C)(C)c1ccc(Oc2nc3ccccn3c(=O)c2/C=C(\C#N)c2nc3ccccc3[nH]2)cc1`, with “inactive”; and `COc1cc(Cl)c(C)cc1Nc1c2c(nc3ccccc13)CCC2`, with “inactive”.
The result for `COc1cccc(C(=O)CC2(O)C(=O)N(Cc3ccccc3)c3ccccc32)c1` (stereo not given) reads “inactive”; that for `COc1cc(NS(=O)(=O)c2cc(Br)cc3c2N(C(=O)C2CC2)CC3)cc(OC)c1`, “inactive”; that for `COc1ccc(OC)c2sc(N(CCCN(C)C)C(=O)c3ccco3)nc12`, 14.7 µM (active).
For the molecule `Cc1ccc(CN2C(=O)c3ccccc3Sc3ccc(C(=O)NCCCN4CCOCC4)cc32)cc1`, the Potency was 16.5 µM (active).
Then `COc1ccc(NC(=O)Cn2c(=O)n(CCCC(=O)NCc3ccccc3OC)c(=O)c3ccccc32)cc1Cl`, with “inactive”; and `CCN(Cc1ccccc1)Cc1c(O)ccc2oc(C)c(C(=O)Nc3ccc(C)cc3C)c12`, with “inactive”.
